Measured values taken from PubChem BioAssay (NCI).
This is part of a sample that, as a whole, favours compounds with a hit. Of some 83,000 tested, about 20% had one in any assay.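 Results are percent growth after 48 hours of single-concentration exposure. 100 means growth as in untreated cells, lower positive values show inhibition; negative values down to -100 show cell death.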 Unmarked numbers belong to inactive results. Calls of active or inactive are those of the source. The calls were made as follows: active = growth percent below 10; inactive = the rest.

Experiments:
Test in all cases: NCI-60 one-dose screen, 48 h (100 = growth as untreated, 0 = no growth, -100 = all killed)
Settings in all cases: 10 µM unless noted
SR leukemia = test system: SR leukemia
RPMI-8226 leukemia = test system: RPMI-8226 leukemia
OVCAR-8 ovarian = test system: OVCAR-8 ovarian
OVCAR-5 ovarian = test system: OVCAR-5 ovarian
OVCAR-4 ovarian = test system: OVCAR-4 ovarian
SK-OV-3 ovarian = test system: SK-OV-3 ovarian
IGROV1 ovarian = test system: IGROV1 ovarian
OVCAR-3 ovarian = test system: OVCAR-3 ovarian
HS 578T breast = test system: HS 578T breast
NCI/ADR-RES ovarian = test system: NCI/ADR-RES ovarian

| Structure (SMILES) | growth (SR leukemia) | growth (RPMI-8226 leukemia) | growth (OVCAR-8 ovarian) | growth (OVCAR-5 ovarian) | growth (OVCAR-4 ovarian) | growth (SK-OV-3 ovarian) | growth (IGROV1 ovarian) | growth (OVCAR-3 ovarian) | growth (HS 578T breast) | growth (NCI/ADR-RES ovarian) |
| --- | --- | --- | --- | --- | --- | --- | --- | --- | --- | --- |
| N#CSCC1CC(O)(c2ccccc2)C(c2ccccc2)C(c2ccc(Cl)cc2)O1 (stereo not given) | -16% (active) | -4.14% (active) | -86.1% (active) | 0.178% (active) | -32.7% (active) | 49.5% | -30.7% (active) | -100% (active) | -32.3% (active) | -71.5% (active) |
| C/C(=C\CCc1ccoc1)CC/C=C(\C)CCCNc1ccc(F)cc1 | 83.4% | 53.8% | 101% | 93.5% | 75.2% | 101% | 91.7% | 99.9% | 109% | 98.1% |
| CCCCCN(CCCCC)CCCNc1c2c(nc3ccc(Cl)cc13)CCCC2 | 0.527% (active) | 4.62% (active) | 37.5% | 41.2% | 17.6% | 66.6% | 17.5% | 58.1% | 71.6% | 48.9% |
| C/C(=C\CCc1ccoc1)CC/C=C(\C)CCCN1CCOCC1 | 21% | 20.8% | 71.5% | 63% | 58.3% | 74.4% | 71.3% | 51.8% | 69.9% | 74.5% |
| CCOC(=O)/C(=C/CC/C(C)=C/CC/C(C)=C/CCc1ccoc1)CC(=O)N1CCCCC1 | 19.8% | -5.3% (active) | 72.4% | 64.6% | 64.8% | 84.4% | 77.8% | 12.5% | 74.3% | 50.6% |
| CCCCCCCC[Si](OCC)(OCC)OCC | 79.4% | 99.2% | 98.9% | 104% | 103% | 105% | 94.6% | 106% | 109% | 108% |
| COC(=O)[C@H](CCCCNC(=O)OCc1ccccc1)NC(=O)[C@@H](NC(=O)Nc1cc(C(F)(F)F)cc(C(F)(F)F)c1)C(C)C | -23.3% [100 µM] (active) | -20.6% [100 µM] (active) | -22.1% [100 µM] (active) | 41.6% [100 µM] | -68.8% [100 µM] (active) | -23.4% [100 µM] (active) | -61% [100 µM] (active) | -92.5% [100 µM] (active) | -1.7% [100 µM] (active) | 60.4% [100 µM] |
| CSc1nc(Nc2ccc(S(=O)(=O)Nc3ccon3)cc2)c(C#N)c(-c2ccc(Cl)cc2)n1 | -37.8% (active) | 71.3% | 95.7% | 106% | 113% | 108% | 96.6% | 122% | 106% | 102% |
| OCc1n(Cc2ccc3ccccc3c2)cc[n+]1Cc1ccc2ccccc2c1 | 15.9% | 13.5% | 60.7% | 62.3% | 23.9% | 75.9% | 21.9% | 39.9% | 66.1% | 103% |
| Cc1cc2c(cc1C)[n+](Cc1ccc3ccccc3n1)cn2Cc1ccc2ccccc2n1 | -20.2% (active) | -30.7% (active) | 6.48% (active) | 23.6% | 8.38% (active) | 0.95% (active) | -4.22% (active) | 3.63% (active) | 27.3% | 96.4% |
| C#C[C@]1(O)CCC2C3CCc4cc(O)ccc4C3CC[C@@]21C (stereo not given in full) | 8.3% (active) | 28.4% | 47.5% | 78.1% | 66.8% | 43% | 55.2% | 16.1% | 4.63% (active) | 13.5% |
| COc1ccc2ncccc2c1Cc1c(OC)ccc2ncccc12 | 25.7% | 69.2% | 87.3% | 91.4% | 83.3% | 83.6% | 64.1% | 72.9% | 72.6% | 40.8% |
| CC1C(=O)NC2=Nc3ccccc3C(=O)NN21 (stereo not given) | 91.3% | 90.3% | 99.7% | 96.5% | 107% | 105% | 79.6% | 116% | 108% | 103% |
| COc1cc(/C=C2\SC(N3CCCCC3)=NC2=O)ccc1OCCCCCCOc1ccc(/C=C2\SC(N3CCCCC3)=NC2=O)cc1OC | 0.724% (active) | -5.76% (active) | 8.07% (active) | 40.6% | 21% | 41.9% | 19.5% | -82.9% (active) | 7.66% (active) | 0.636% (active) |
| CC(=O)c1nn(-c2ccccc2)c(=Nc2ccccc2)cc1C | 99.3% | 100% | 96.7% | 90.5% | 96.9% | 108% | 106% | 113% | 114% | 100% |
| O=C(NCCNC(=O)Oc1cccc2ccccc12)Oc1cccc2ccccc12 | 97.8% | 92.5% | 100% | 105% | 96.4% | 94.5% | 65.2% | 86.5% | 104% | 95.8% |
| O=c1c2ccccc2c2nccn2c2cc(Cl)ccc12 | 11% | 64.8% | 75.3% | 53.2% | 81.5% | 113% | 61.7% | 99.1% | 77.1% | 57.5% |
| CC(=O)N1N=C(c2ccc(Nc3ccnc4cc(Cl)ccc34)cc2)CC1c1ccc(Cl)cc1 (stereo not given) | 2.79% (active) | 22.3% | 66.9% | 87.9% | 45.2% | 68.1% | 51.1% | 29.2% | 41% | 22.9% |
| COc1ccc2c(c1)[n+](=O)c(/C=C/C(=O)c1cc(OC)c(OC)c(OC)c1)c(C)n2[O-] | -10.6% (active) | -45.8% (active) | 3.84% (active) | 84% | 62.8% | 102% | 32.1% | 19.4% | 90.7% | 52.8% |
| C[C@]12CCC(=O)C=C1CC[C@H]1[C@@H]3C[C@@H](O)[C@](O)(C(=O)CO)[C@@]3(C)C[C@H](O)[C@@]12F | 96.3% | 67.1% | 92.8% | 86.7% | 95.7% | 72.4% | 97.6% | 105% | 115% | 95.4% |
| Cc1n(Cc2ccc3ccccc3c2)c2ccccc2[n+]1Cc1ccc2ccccc2c1 | -35.5% (active) | -57.7% (active) | -31.1% (active) | -46.4% (active) | -7.76% (active) | -18.4% (active) | -61.8% (active) | -78.1% (active) | -0.489% (active) | 82.4% |
| COc1ccc(NC(=O)c2ccc(-c3ccccc3)cc2)c(C(N)=O)c1 | 72.2% | 96.3% | 108% | 112% | 115% | 98.5% | 102% | 96.6% | 104% | 98.2% |
| C/C=C(/C(=C/C)c1ccc(O)cc1)c1ccc(O)cc1 | 15.5% | 18.3% | 48.3% | 50.1% | 58.6% | 10.7% | 36.2% | -1.49% (active) | 25.6% | 24.3% |
| Cc1cc(C)c(C(=O)c2cccs2)c(C)c1 | 86.1% | 98.1% | 106% | 98.1% | 109% | 101% | 97.7% | 113% | 109% | 105% |
| CCCCCCC(CC#N)(CCC)CCCC (stereo not given) | 103% | 103% | 105% | 97.8% | 114% | 113% | 101% | 119% | 95.3% | 109% |
| CCOC(=O)C(C(=O)OCC)C1CCCCC1 | 97.3% | 101% | 102% | 105% | 102% | 108% | 93.2% | 110% | 109% | 109% |
| COc1ccc(OC)c2c1CCC1(C2)NC(=O)NC1=O (stereo not given) | 102% | 102% | 97.8% | 101% | 101% | 102% | 110% | 126% | 85.6% | 102% |
